Results filed as inconclusive are left out. Entries that show only a call come without a potency. Calls of active or inactive are those of the source. Calls come from the whole dose curve; as a rule, active = well fitted cell-killing curve with a large enough effect; inconclusive = small, poorly fitted or top-dose-only effect; inactive = flat fitted curve, though single readings scatter.
Test: qHTS of pediatric cancer cell lines to identify multiple opportunities for drug repurposing: Primary screen for control Hh wild type fibroblast cells (AID 1347106); note: nearly all actives have a fitted effect of over 55% in size
Settings: Hh wild-type fibroblast viability, CellTiter-Glo luminescence, 48 h; series mostly up to 46 µM
Excerpt: Drug repurposing or repositioning has been offered as a strategy for drug development in oncology programs. This approach has special potential for childhood cancers and other rare or orphan diseases, where the expected return on new drug development has been a disincentive to pharmaceuticals.
In this project we exploit the poly-pharmacology of drugs to discover new indications via phenotypic screening of a panel of 19 well-characterized cell lines derived from solid tumors seen in children and adolescents. The goal is to identify approved drugs with previously unrecognized anticancer properties that has the potential to reveal new mechanisms and biological processes involved in carcinogenesis or drug resistance. We employed a titration-based paradigm (quantitative high-throughput screening or qHTS), where all compounds were tested at multiple concentrations for their effect on cell viability. Concentration-response curves (CRCs) were derived directly from the primary screen, and both potency and efficacy values were used to identify compounds with robust bioactivity profiles. We screened the NIH Chemical Genomics Center (NCGC) Pharmaceutical Collection (NPC) and Mechanism Interrogation Plate (MIPE) small molecule collections of approved and investigational compounds against these cell lines; and measured metabolically active cells after 48 hours of compound treatment as a proxy for cell viability.
Assay Submitter: Nathalia J. Martinez, National Center for Advancing Translational Sciences, National Institutes of Health, Rockville, MD, USA; email: natalia.martinez@nih.gov
[1] Shen, M et al. Quantitative high-throughput phenotypic screening of pediatric cancer cell lines identifies multiple opportunities for drug repurposing. Oncotarget 2017 Dec 19;9(4):4758-4772. PMID 29435139.
The cells were obtained from University of North Carolina (UNC), Pediatric Preclinical Testing Program (PPT), and Coriell Institute (CI).
qHTS cell viability assay:
Cells were assayed in growth media at a density of 500-1,000 cells/well. Five microliters of cells were dispensed into 1,536-well, white, solid-bottom, TC-treated plates (Greiner Bio One) using a multidrop dispenser and incubated at 37 degrees C, 5% CO2, under a humidified atmosphere for 5 hours. Twenty-three nanoliters of compounds and controls (neutral control DMSO or positive control bortezomib at final concentration of 2.3 µM) were subsequently transferred by Kalypsys pintool. For primary screens, the MIPE collection was tested at 11-point dilutions (final concentrations range from 0.78 nM to 46 µM) and the NPC collection at 8-point dilutions (final concentrations range from 0.59 nM to 46 µM). Compounds tested in follow-up screens were assayed at 11-point dilutions. Cells were incubated for 48 hours, followed by addition of 3 µL of CellTiter-Glo (Promega). After a 15 min incubation at room temperature, samples were analyzed for luminescence intensity using a ViewLux High-throughput CCD imager equipped with clear filters.
Potency is the fitted concentration of half-maximal effect.

For `CC=C(C)C(=O)N[C@@H](c1ccccc1)[C@@H](O)C(=O)O[C@H]1C[C@@]2(O)[C@@H](OC(=O)c3ccccc3)[C@@H]3[C@]4(OC(C)=O)CO[C@@H]4C[C@H](O)[C@@]3(C)C(=O)[C@H](OC(C)=O)C(=C1C)C2(C)C`, which Potency is on record?
Its Potency is “inactive”.

For `O=C(O)CNC(=O)c1c(O)c2ccccc2n(Cc2ccccc2)c1=O`, which Potency is on record?
Its Potency is “inactive”.

For `C1=C2CCCN[C@H]2[C@@H]2C[C@H]1[C@@H]1CCCCN1C2`, which Potency is on record?
Its Potency is “inactive”.

For `O=[N+]([O-])c1c2ccccc2cc2ccccc12`, which Potency is on record?
Its Potency is “inactive”.

For `C[C@]12COC(=O)C[C@@H]1CC[C@@H]1[C@H]2CC[C@@]2(C)[C@H]1CC[C@]2(C)O`, which Potency is on record?
Its Potency is “inactive”.

With `O=[N+]([O-])c1ncc[nH]1` as the molecule, how does the Potency read?
Its Potency is “inactive”.

Which Potency does the source give for `C[C@]12CC[C@H]3[C@@H](CCC4=CC(=O)CC[C@@]43C)[C@H]1CC[C@H]2O` here?
Its Potency is “inactive”.

For `COc1cc2cc(c1Cl)N(C)C(=O)C[C@H](OC(=O)C(C)C)[C@]1(C)O[C@H]1[C@H](C)[C@@H]1C[C@@](O)(NC(=O)O1)[C@H](OC)C=CC=C(C)C2`, which Potency is on record?
Its Potency is “inactive”.

Which Potency does the source give for `CN(C)[C@@H]1C(=O)C(C(N)=O)=C(O)[C@@]2(O)C(=O)C3=C(O)c4c(O)cccc4[C@@](C)(O)[C@H]3[C@H](O)[C@@H]12` here?
Its Potency is “inactive”.

With `O=C(O)C(Cl)Cl` as the molecule, how does the Potency read?
Its Potency is “inactive”.

Which Potency does the source give for `C=CCON=C(C[C@H]1O[C@@H]2O[C@]3(C)CC[C@@H]4[C@H](C)CC[C@@H]([C@H]1C)[C@@]24OO3)[C@H]1O[C@@H]2O[C@]3(C)CC[C@H]4[C@H](C)CC[C@@H]([C@@H]1C)[C@@]24OO3` here?
Its Potency is “inactive”.

For `CCO/N=C(\CC)C1=C(O)CC(c2c(C)cc(C)cc2C)CC1=O` (stereo not given), which Potency is on record?
Its Potency is “inactive”.

Which Potency does the source give for `ClC1=C(Cl)[C@]2(Cl)[C@@H]3[C@@H]4C[C@@H]([C@H]5O[C@@H]45)[C@@H]3[C@@]1(Cl)C2(Cl)Cl` here?
Its Potency is “inactive”.

With `c1ccc2c(CN3CCNCC3)cccc2c1` as the molecule, how does the Potency read?
The Potency was “inactive”.

Which Potency does the source give for `CC(=Cc1csc(C)n1)[C@@H]1C[C@H]2O[C@@H]2CCC[C@H](C)[C@@H](O)[C@@H](C)C(=O)C(C)(C)[C@@H](O)CC(=O)O1` here?
The Potency was “inactive”.

Which Potency does the source give for `CC(=CCCC1=CCC(C2=CC(=O)OC2O)OC1O)CCC1=C(C)CCCC1(C)C` (stereo not given) here?
Its Potency is “inactive”.

With `COc1ccc2c(c[n+](C)c3c4cc5c(cc4ccc23)OCO5)c1OC` as the molecule, how does the Potency read?
The Potency was 26400 nM (active).

Which Potency does the source give for `COc1ccc(CC2NCCc3cc(OC)c(OC)cc32)cc1OC` (stereo not given) here?
The Potency was “inactive”.

Which Potency does the source give for `CC1=NN=C(c2ccc(N)cc2)c2cc3c(cc2C1)OCO3` here?
The Potency was “inactive”.

With `O=C(O)c1cc(Oc2ccc(C(F)(F)F)cc2Cl)ccc1[N+](=O)[O-]` as the molecule, how does the Potency read?
The Potency was “inactive”.

With `Clc1ccccc1C(c1ccccc1)(c1ccccc1)n1cccn1` as the molecule, how does the Potency read?
The Potency was “inactive”.

For `S=C(SSC(=S)N1CCCCC1)N1CCCCC1`, which Potency is on record?
Its Potency is 1060 nM (active).

With `c1cc2ccc3cccc4ccc(c1)c2c34` as the molecule, how does the Potency read?
The Potency was “inactive”.

For `COC1=CC(C)=C[C@@H](C)[C@@H](O)[C@@H](C)CC(C)=CC=C[C@H](OC)[C@H]([C@@H](C)[C@@H](O)[C@H](C)[C@@]2(O)C[C@@H](O)[C@H](C)[C@@H](C(C)C)O2)OC1=O`, which Potency is on record?
Its Potency is 41.8 nM (active).

Which Potency does the source give for `C[C@]12Cc3cn[nH]c3C[C@@H]1CC[C@@H]1[C@H]2CC[C@@]2(C)[C@H]1CC[C@]2(C)O` here?
The Potency was “inactive”.

For `CC1(C)CC/C(=C/c2ccc(Cl)cc2)C1(O)Cn1cncn1` (stereo not given), which Potency is on record?
Its Potency is “inactive”.

Which Potency does the source give for `C=CC(=O)NCNC(=O)C=C` here?
The Potency was “inactive”.

Which Potency does the source give for `C=C1C[C@H]2[C@H]3CCC(=O)[C@@]3(C)CC[C@@H]2[C@@]2(C)C=CC(=O)C=C12` here?
Its Potency is “inactive”.

Which Potency does the source give for `C[C@]12CC[C@@H]3[C@@H](CCC4=CC(=O)CC[C@@H]43)[C@@H]1CC[C@@H]2OC(=O)CCc1ccccc1` here?
The Potency was “inactive”.

Which Potency does the source give for `O=C(O)COc1ccccc1` here?
Its Potency is “inactive”.

For `CC[C@@H](C(N)=O)N1CCCC1=O`, which Potency is on record?
Its Potency is “inactive”.

With `O=S(=O)(F)Cc1ccccc1` as the molecule, how does the Potency read?
Its Potency is “inactive”.

Which Potency does the source give for `COC(=O)c1cncn1C(C)c1ccccc1` (stereo not given) here?
Its Potency is “inactive”.

Which Potency does the source give for `CCC(=O)OC1CCC2C3CCC4=CC(=O)CC[C@@]4(C)C3CC[C@]12C` (stereo not given in full) here?
The Potency was “inactive”.

Which Potency does the source give for `CC(C)NCC(O)c1ccc([N+](=O)[O-])cc1` (stereo not given) here?
The Potency was “inactive”.

Which Potency does the source give for `Nc1ccc(Sc2ccc(N)cc2)cc1` here?
Its Potency is “inactive”.

Which Potency does the source give for `CCCN(CCC)c1c([N+](=O)[O-])cc(S(N)(=O)=O)cc1[N+](=O)[O-]` here?
The Potency was “inactive”.

Which Potency does the source give for `Cc1ccccc1-n1c(Cn2ncc3c(N)ncnc32)nc2cccc(C)c2c1=O` here?
The Potency was “inactive”.

With `C=CCC1=C(C)C(OC(=O)C2C(C=C(C)C)C2(C)C)CC1=O` (stereo not given) as the molecule, how does the Potency read?
Its Potency is “inactive”.

With `C[C@@]12OC(=O)[C@]1([C@@H](O)[C@@H]1C=CCCC1)NC(=O)[C@H]2CCCl` as the molecule, how does the Potency read?
Its Potency is 93.5 nM (active).

— PubChem BioAssay (NCATS)
